Among all 5,500 compounds or so, about 2,000 (36%) were called active. Inconclusive results (about 18%) are left out. No stated cut-off is given here; in the data, active means normalized growth mostly below about 0.91 (no sharp cut-off); inconclusive means no clear call, values can overlap the other calls; inactive means mostly above about 0.92. This is one part of the list.
Assay: chemical genetic growth profiling, strain panel (AID 1159580);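 further: tested at 20 µM; growth read once vehicle control cultures reached saturation at 30 °C; 1 = growth at the plate median or of vehicle wells; lower values mean less growth of the strain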
Details: growth OD

Measured: normalized growth

CNC(=O)CSP(=S)(OC)OC
inactive: S. cerevisiae deletion strains, locus YJR075W, strain HOC1, hits give low values 1.02 | S. cerevisiae deletion strains, locus YKL009W, strain mrt4, hits give low values 1 | S. cerevisiae deletion strains, locus YKL068W, hits give low values 1.01 | S. cerevisiae deletion strains, locus YKL085W, strain MDH1 (second series), hits give low values 1.01 | S. cerevisiae deletion strains, locus YKL085W, strain MDH1, hits give low values 1.01 | S. cerevisiae deletion strains, locus YKL160W, strain elf1, hits give low values 1.01 | S. cerevisiae deletion strains, locus YKL190W, strain CNB1, hits give low values 0.979 | S. cerevisiae deletion strains, locus YKR001C, strain vps1, hits give low values 1.02 | S. cerevisiae deletion strains, locus YKR026C, strain gcn3, hits give low values 1.01 | S. cerevisiae deletion strains, locus YKR091W, strain srl3, hits give low values 1.02 | S. cerevisiae deletion strains, locus YLL001W, strain dnm1, hits give low values 1.01 | S. cerevisiae deletion strains, locus YLL026W, hits give low values 1.02 | S. cerevisiae deletion strains, locus YLL041C, strain sdh2, hits give low values 1.03 | S. cerevisiae deletion strains, locus YLR027C, strain aat2, hits give low values 1.01 | S. cerevisiae deletion strains, locus YLR039C, strain RIC1, hits give low values 0.993 | S. cerevisiae deletion strains, locus YLR058C, strain SHM2, hits give low values 1.01 | S. cerevisiae deletion strains, locus YLR102C, strain apc9, hits give low values 1.02 | S. cerevisiae deletion strains, locus YLR113W, strain HOG1, hits give low values 0.997 | S. cerevisiae deletion strains, locus YLR221C, strain rsa3, hits give low values 1.03 | S. cerevisiae deletion strains, locus YLR258W, strain gsy2, hits give low values 1.03 | S. cerevisiae deletion strains, locus YLR262C, strain YPT6 (second series), hits give low values 1.05 | S. cerevisiae deletion strains, locus YLR262C, strain YPT6, hits give low values 0.999 | S. cerevisiae deletion strains, locus YLR268W, strain sec22, hits give low values 1.01 | S. cerevisiae deletion strains, locus YLR320W, strain mms22, hits give low values 1.02 | S. cerevisiae deletion strains, locus YLR330W, strain CHS5, hits give low values 1.01 | S. cerevisiae deletion strains, locus YLR342W, strain FKS1 (second series), hits give low values 1.04 | S. cerevisiae deletion strains, locus YLR342W, strain FKS1, hits give low values 1.02 | S. cerevisiae deletion strains, locus YLR357W, strain rsc2, hits give low values 0.986 | S. cerevisiae deletion strains, locus YLR370C, strain arc18, hits give low values 1.03 | S. cerevisiae deletion strains, locus YLR371W, strain rom2, hits give low values 1.02 | S. cerevisiae deletion strains, locus YLR384C, strain iki3, hits give low values 1.04 | S. cerevisiae deletion strains, locus YLR418C, strain cdc73, hits give low values 1.01 | S. cerevisiae deletion strains, locus YML016C, strain PPZ1, hits give low values 1 | S. cerevisiae deletion strains, locus YML032C, strain rad52, hits give low values 1.03 | S. cerevisiae deletion strains, locus YML120C, strain ndi1, hits give low values 1.02 | S. cerevisiae deletion strains, locus YML124C, strain tub3, hits give low values 1.02 | S. cerevisiae deletion strains, locus YMR058W, strain fet3, hits give low values 1.01 | S. cerevisiae deletion strains, locus YMR078C, strain ctf18, hits give low values 1.02 | S. cerevisiae deletion strains, locus YMR125W, strain sto1, hits give low values 1.02 | S. cerevisiae deletion strains, locus YMR129W, hits give low values 1.01 | S. cerevisiae deletion strains, locus YMR205C, strain PFK2, hits give low values 1.01 | S. cerevisiae deletion strains, locus YMR223W, strain ubp8, hits give low values 1.02 | S. cerevisiae deletion strains, locus YMR231W, strain pep5, hits give low values 1.01 | S. cerevisiae deletion strains, locus YMR263W, strain SAP30, hits give low values 1.02 | S. cerevisiae deletion strains, locus YMR307W, strain GAS1, hits give low values 1.03 | S. cerevisiae deletion strains, locus YNL067W, strain RPL9B, hits give low values 1.01 | S. cerevisiae deletion strains, locus YNL071W, strain lat1, hits give low values 1 | S. cerevisiae deletion strains, locus YNL128W, strain TEP1, hits give low values 1.01 | S. cerevisiae deletion strains, locus YNL153C, strain GIM3, hits give low values 1.01 | S. cerevisiae deletion strains, locus YNL183C, strain NPR1, hits give low values 0.982 | S. cerevisiae deletion strains, locus YNL209W, strain ssb2, hits give low values 0.999 | S. cerevisiae deletion strains, locus YNL233W, strain BNI4, hits give low values 0.991 | S. cerevisiae deletion strains, locus YNL248C, strain rpa49, hits give low values 1.02 | S. cerevisiae deletion strains, locus YNL250W, strain rad50, hits give low values 1.02 | S. cerevisiae deletion strains, locus YNL271C, strain bni1, hits give low values 1.02 | S. cerevisiae deletion strains, locus YNL298W, strain CLA4, hits give low values 1.02 | S. cerevisiae deletion strains, locus YNL307C, strain MCK1, hits give low values 1.04 | S. cerevisiae deletion strains, locus YNL322C, strain KRE1 (second series), hits give low values 1 | S. cerevisiae deletion strains, locus YNL322C, strain KRE1, hits give low values 1.01 | S. cerevisiae deletion strains, locus YNR049C, strain mso1, hits give low values 1.02 | S. cerevisiae deletion strains, locus YNR052C, strain pop2, hits give low values 1.02 | S. cerevisiae deletion strains, locus YOL006C, strain TOP1, hits give low values 1.05 | S. cerevisiae deletion strains, locus YOL012C, strain htz1 1.12 | S. cerevisiae deletion strains, locus YOL147C, strain pex11, hits give low values 1.01 | S. cerevisiae deletion strains, locus YOR001W, strain rrp6, hits give low values 1.02 | S. cerevisiae deletion strains, locus YOR061W, strain CKA2, hits give low values 1.01 | S. cerevisiae deletion strains, locus YOR069W, strain VPS5, hits give low values 1 | S. cerevisiae deletion strains, locus YOR070C, strain gyp1, hits give low values 1.02 | S. cerevisiae deletion strains, locus YOR080W, strain dia2, hits give low values 1.02 | S. cerevisiae deletion strains, locus YOR083W, strain WHI5, hits give low values 1.01 | S. cerevisiae deletion strains, locus YOR106W, strain vam3, hits give low values 1.01 | S. cerevisiae deletion strains, locus YOR136W, strain idh2, hits give low values 1.01 | S. cerevisiae deletion strains, locus YOR144C, strain elg1, hits give low values 1.02 | S. cerevisiae deletion strains, locus YOR184W, strain ser1, hits give low values 1.04 | S. cerevisiae deletion strains, locus YOR231W, strain MKK1, hits give low values 1.04 | S. cerevisiae deletion strains, locus YOR265W, strain rbl2, hits give low values 1.03 | S. cerevisiae deletion strains, locus YOR270C, strain vph1, hits give low values 1.05 | S. cerevisiae deletion strains, locus YOR290C, strain snf2, hits give low values 1.03 | S. cerevisiae deletion strains, locus YOR316C, strain cot1, hits give low values 1.03 | S. cerevisiae deletion strains, locus YPL051W, strain arl3, hits give low values 1.01 | S. cerevisiae deletion strains, locus YPL055C, strain LGE1, hits give low values 1 | S. cerevisiae deletion strains, locus YPL078C, strain atp4, hits give low values 1.01 | S. cerevisiae deletion strains, locus YPL106C, strain sse1, hits give low values 1 | S. cerevisiae deletion strains, locus YPL240C, strain hsp82, hits give low values 1.02 | S. cerevisiae deletion strains, locus YPL241C, strain CIN2, hits give low values 1.02 | S. cerevisiae deletion strains, locus YPL256C, strain CLN2, hits give low values 1.05 | S. cerevisiae deletion strains, locus YPR119W, strain clb2, hits give low values 1.02 | S. cerevisiae deletion strains, locus YPR141C, strain kar3, hits give low values 1.02 | S. cerevisiae deletion strains, locus YPR163C, strain tif3, hits give low values 1.02 | S. cerevisiae deletion strains, locus YPR167C, strain met16, hits give low values 1.02 | S. cerevisiae deletion strains, strain wtn01, hits give low values 1.02 | S. cerevisiae strains, strain wild type, hits give low values 1.02

Source: PubChem BioAssay AID1159580 (chemical genetic matrix, 2015)
